Only some compounds are listed: those with a hit (about 3% of all), similar ones and a draw of the others.
TRPM1 prom inh: inhibitors of MITF-driven TRPM1 promoter in melanoma cells; AID 488899; inhibition, % at 12.5 µM; 330,000 tested, 0.83% active; SK-MEL-5 TRPM1 promoter luciferase, 24 h;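 active = mean inhibition across replicates of 60% or more, whatever share of single replicates reaches that level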
LMP1 NFkB inh: Epstein-Barr LMP1 NF-kappaB reporter inhibition; LMP1-induced NF-kappaB luciferase reporter cells, luminescence; inhibition, % at 12.5 µM; 350,000 tested, 0.69% active; AID 504558; in the data active = inhibition above about 41%
HIF-2a inh: inhibitors of HIF-2a. 786-0 RCC cells HIF-2a reporter, luciferase luminescence, overnight. inhibition, % at 18.8 µM. 360,000 tested, 0.72% active;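 active = inhibition of the luminescence signal of 40% or more relative to plate controls, in a single-dose primary screen at 18.75 µM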
KKLEB tox: CF airway cell cytotoxicity counter-screen | AID 602141 | activity change (cytotoxicity), % at 5 µM | KKLEB CF airway cells viability, ATPlite luminescence, overnight; hits give low values; cells stimulated with P. aeruginosa culture filtrate | 360,000 tested, 0.36% active;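 active = corrected activity change at or below -50% at 5 µM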
Peg3 prom inh-1: reduces Peg3 promoter-driven luciferase expression in HeLa; HeLa PEG-Prom luciferase reporter, luminescence, overnight; AID 588405; 360,000 tested, 1.7% active; inhibition, % at 20 µM;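 active = inhibition of at least 50% at 20 µM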
CF NFkB block: blocks PAF-induced NF-kB reporter in cystic fibrosis cells | KKLEB NF-kB-GFP reporter, GFP fluorescence overnight | inhibition, % at 5 µM | 360,000 tested, 0.86% active;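 active = at least 50% inhibition at 5 µM, scaled per plate between neutral and stimulator controls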;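 also: PAF is a Pseudomonas aeruginosa culture filtrate used as stimulus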
Peg3 prom inh-2: Peg3 promoter inhibition confirmation; 1,300 tested, 84% active; shares compounds with Peg3 prom inh-1; inhibition, % at 20 µM; HeLa PEG-Prom luciferase reporter, luminescence, overnight;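 active = at 20 µM dose, 40% or more inhibition averaged across four replicates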
A number is an active result; 0 = inactive; ? = inconclusive; - = no result shown.

SMILES | TRPM1 prom inh | LMP1 NFkB inh | HIF-2a inh | KKLEB tox | Peg3 prom inh-1 | CF NFkB block | Peg3 prom inh-2
CCOc1cc(C2c3c(oc4cc(C)c(Cl)cc4c3=O)C(=O)N2Cc2ccco2)ccc1O (configuration not stated) | 0 | 0 | 0 | 0 | 67 | 0 | 0
COc1ccc(N=CC2=C(O)c3ccccc3C2=O)cc1 | 0 | 0 | 0 | -51 | 75 | 0 | 0
C=CCC[C@H](Cc1ccc(F)cc1)C(=O)OC[C@@H](Cc1c[nH]c2ccccc12)NC(=O)[C@@H](CC=C)CC(=O)N(CCO)Cc1ccccc1 | 0 | 0 | 0 | 0 | 0 | 0 | -
O=C(NCC1CCCO1)C(c1ccc(F)cc1)N(C(=O)Cn1nnc(-c2ccc(F)cc2)n1)c1cccc(O)c1 (configuration not stated) | 0 | 0 | 0 | 0 | 56 | 0 | 51
O=C(N[C@H]1CC[C@H](CCNC(=O)C2CC2)O[C@@H]1CO)c1ccccn1 | - | - | 0 | - | - | - | -
c1ccc2c(c1)oc1c(NCCN3CCOCC3)ncnc12 | 0 | 0 | 0 | 0 | 0 | 0 | -
CCCCOc1ccc(N=Cc2cccs2)cc1 | 0 | 0 | 0 | 0 | 0 | 0 | -
Cc1cccc(N=C2Sc3nc4c(C)c(C)ccc4cc3CN2CCN2CCOCC2)c1 | 0 | 0 | 0 | 0 | 55.0 | 0 | 56.7
CC(C)(C)OC(=O)NCCCCCNC(=O)c1[nH]cnc1C(=O)N[C@@H](Cc1ccccc1)C(=O)OC(C)(C)C | 0 | 0 | 0 | 0 | 51 | 0 | 0
CC(=O)c1ccc(Nc2cc(C)nc3ccc(C)cc23)cc1 | 0 | 0 | 0 | 0 | 81.6 | 0 | 87.3
Cc1ccc(-c2cc(-c3ccccc3)c(C#N)c(Br)n2)cc1 | 0 | 0 | 0 | 0 | 0 | 0 | -
O=C(O)c1ccc(CN2C(=O)c3cccc4c([N+](=O)[O-])ccc(c34)C2=O)cc1 | 0 | 0 | 0 | 0 | 103.3 | 0 | 90.1
CC(=O)c1ccc(NS(=O)(=O)c2cccc3cccnc23)cc1 | - | 0 | 0 | 0 | 0 | 0 | -
CCCS(=O)(=O)NC(=O)C1(C)CCCN(C(=O)c2ccc3ccccc3n2)C1 (configuration not stated) | - | - | 0 | 0 | 0 | 0 | -
CC(C)N1C/C(=C/c2ccsc2)C(=O)/C(=C/c2ccsc2)C1 | 100.8 | 0 | 0 | 0 | 103.3 | 0 | 0
CS(=O)(=O)c1sc(C#N)c2c1C(=O)CC(c1ccccc1)C2 (configuration not stated) | 87.2 | 0 | 95.3 | 0 | 98.2 | 81.4 | 96.6
CC(C)CC(N)c1csc(Nc2ccc(C(=O)c3ccccc3)cc2)n1 (configuration not stated) | - | - | 0 | 0 | 53 | 0 | 94
Cc1cc(C)c(/C=N/NC(=O)c2nnn(-c3nonc3N)c2CN2CCC(C)CC2)c(C)c1 | 0 | 0 | 0 | 0 | 0 | 0 | -
CC(=O)c1cccc(NC(=O)C2Cc3c(-c4cccc(C(C)=O)c4)ccnc3O2)c1 (configuration not stated) | - | - | 0 | 0 | 0 | 0 | -
Cc1ccc(S(=O)(=O)n2nc(OC(=O)c3c(-c4ccccc4Cl)noc3C)cc2N)cc1 | 0 | 0 | 0 | 0 | 0 | 0 | -
C[C@H](CO)NC(=O)c1[nH]cnc1C(=O)Nc1cccc(Cl)c1 | - | 0 | 0 | 0 | 0 | 0 | -
Cc1ccc(C(=O)NCCC(=O)NCc2cc(=O)n(C)c(=O)n2C)cc1 | 0 | 0 | 0 | 0 | 0 | 0 | -
CC1(C)CC(NC(=O)c2cccc(S(=O)(=O)N(Cc3ccccc3)c3ccccc3)c2)CC(C)(C)N1 | 0 | 0 | 0 | 0 | 84 | 0 | 92
Cc1cc(C2=NNC(=NC3CC3)SC2)c(C)n1-c1ccccc1F | 98.7 | 77.9 | 89.0 | -57.7 | 104.1 | 0 | 98.4
COc1ccc(C(=O)c2[nH]c(N)c(C(=O)NCCc3c[nH]c4ccccc34)c2-c2ccc(Br)cc2)cc1 | - | - | 0 | - | - | - | -
SMILES | TRPM1 prom inh | LMP1 NFkB inh | HIF-2a inh | KKLEB tox | Peg3 prom inh-1 | CF NFkB block | Peg3 prom inh-2
CC(C)C(N)c1csc(Nc2ccc(C(=O)c3ccccc3)cc2)n1 (configuration not stated) | - | - | 0 | 0 | 0 | 0 | -
CC1(C)CC(NCCN2CCN(C3=CC(=C(C#N)C#N)CC(C)(C)C3)CC2)=CC(=C(C#N)C#N)C1 | 0 | 0 | 0 | 0 | 50 | 0 | 44
CC(C(=O)NC1CCCC1)N(C(=O)Cn1nnc(-c2ccc(F)cc2)n1)c1ccccc1F (configuration not stated) | 0 | 0 | 0 | 0 | 57 | 0 | 50
COc1ccc(/C=C/C(=O)c2ccc3c4c(cccc24)CC3)cc1OC | 0 | 0 | 0 | 0 | 69 | 0 | 84
COCCCNC(=O)c1ccc(Cn2c(=O)c3ccccc3n(Cc3ccccc3C#N)c2=O)cc1 | 0 | 0 | 0 | 0 | 54.4 | 0 | 57.3
OC[C@@H]1[C@@H](c2ccc(Cl)cc2)C(c2cccc(Cl)c2)=NN1c1ccccc1 | 0 | 0 | 0 | 0 | 54 | 0 | 65
COc1ccc(NC(=O)c2cc(C3CCCCN3S(C)(=O)=O)on2)c(C)c1 (configuration not stated) | - | - | 0 | 0 | 0 | 0 | -
O=C1Cc2cc(O)ccc2O1 | 0 | 0 | 0 | 0 | 0 | 0 | -
c1ccc(COc2cccc(-c3cc4nc(NCCc5ccncc5)ccn4n3)c2)cc1 | - | - | 0 | 0 | 0 | 0 | -
O=C1c2ccccc2C(=O)C12OC2c1ccc(Cl)cc1Cl (configuration not stated) | ? | 0 | 0 | -68 | 99 | 96 | 51
COC1=C(Br)C(=O)c2nc(C)ccc2C1=O | - | 0 | 0 | 0 | 107 | 0 | 100
Cc1ccc(C(=O)c2ccc(O)cc2)cc1C | 0 | 0 | 0 | 0 | 0 | 0 | -
Cc1ccc(C(=O)N2CCN(c3ccc([N+](=O)[O-])c(NCc4cccnc4)c3)CC2)cc1 | 0 | 0 | 0 | 0 | 56 | 0 | 48
Cc1nc(-c2ccc(NC(=O)c3ccco3)cc2)cs1 | 73.4 | 63.7 | 63.8 | -53.5 | 82.5 | 0 | 66.6
C[C@H](CO)N1C[C@H](C)[C@@H](CN(C)Cc2ccccc2)OCc2cnnn2CCCC1=O | - | 0 | 0 | 0 | 0 | 0 | -
COc1ccc(CN2C(=O)c3ccccc3C2c2nnnn2C(C)C)cc1OC (configuration not stated) | - | - | 0 | - | - | - | -
Cc1ccc(C(=O)O)cc1N1C(=O)c2cccc3c([N+](=O)[O-])ccc(c23)C1=O | 0 | 0 | 0 | 0 | 0 | 0 | -
CN(C)CCN(C(=O)c1cc(Cl)sc1Cl)c1nc2ccc(F)cc2s1 | 0 | 0 | 0 | 0 | 0 | 0 | -
Cc1ccc(C(NC(=O)NCCCN2CCOCC2)=C(Cl)Cl)cc1F | 0 | 0 | 0 | 0 | 0 | 0 | -
O=C(Nc1ccc(-c2cn3ccsc3n2)cc1)c1ccc(F)c(S(=O)(=O)N2CCOCC2)c1 | 0 | 0 | 0 | 0 | 80 | 0 | 96
COC(=O)c1ccc(OCC2c3cc(OC)c(OC)cc3CCN2C(=O)c2ccco2)cc1 (configuration not stated) | 0 | 0 | 0 | 0 | 60.1 | 0 | 44.6

Screens from PubChem.
